Source: PubChem BioAssay (EPA / NIEHS)
Active and inactive are the calls of the source. How the source made its calls: active means hit-call score of the fitted dose curve at least 0.9, where 1 is the maximum; inactive means score below 0.9.

Tests used:
[1] = read-out: Tissue plasminogen activator (tPA), PLAT (gene 5327); experiment: BSK_BE3C_tPA: BioMAP Diversity Plus: BE3C Assay for Tissue plasminogen activator (tPA) Biomarker Activity (AID 2283041); settings: primary human bronchial epithelial cells; actives raise or lower the signal
How it was run: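 Human primary bronchial epithelial cells were dosed with chemical and tPA biomarker levels measured by ELISA 24 hours later. Activity was fitted bidirectionally against DMSO as negative control and baseline.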

[2] = read-out: Interleukin-8 (IL8), CXCL8 (gene 3576); experiment: BSK_CASM3C_IL8: BioMAP Diversity Plus: CASM3C Assay for Interleukin-8 (IL8) Biomarker Activity (AID 2283042); settings: primary human coronary artery smooth muscle cells; actives raise or lower the signal;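 further: IL-8 protein level quantified by ELISA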
[3] = read-out: Human Leukocyte Antigen - DR isotype (HLADR), HLA-DRA (gene 3122); experiment: BSK_CASM3C_HLADR: BioMAP Diversity Plus: CASM3C Assay for Human Leukocyte Antigen - DR isotype (HLADR) Biomarker Activity (AID 2283043); settings: primary human coronary artery smooth muscle cells; actives raise or lower the signal;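 further: cell-surface HLA-DR protein level quantified by ELISA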
[4] = read-out: Macrophage colony-stimulating factor (MCSF), CSF1 (gene 1435); experiment: BSK_CASM3C_MCSF: BioMAP Diversity Plus: CASM3C Assay for Macrophage colony-stimulating factor (MCSF) Biomarker Activity (AID 2283044); settings: primary human coronary artery smooth muscle cells; actives raise or lower the signal;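 further: M-CSF protein amount quantified by ELISA after 24 h exposure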
[5] = read-out: Low-density lipoprotein receptor (LDLR), LDLR (gene 3949); experiment: BSK_CASM3C_LDLR: BioMAP Diversity Plus: CASM3C Assay for Low-density lipoprotein receptor (LDLR) Biomarker Activity (AID 2283045); settings: primary human coronary artery smooth muscle cells; actives raise or lower the signal;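 further: LDLR protein level on the cell surface quantified by ELISA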
[6] = read-out: Monocyte Chemoattractant Protein-1 (MCP1), CCL2 (gene 6347); experiment: BSK_CASM3C_MCP1: BioMAP Diversity Plus: CASM3C Assay for Monocyte Chemoattractant Protein-1 (MCP1) Biomarker Activity (AID 2283046); settings: primary human coronary artery smooth muscle cells; actives raise or lower the signal;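 further: MCP-1 level quantified by ELISA 24 h after dosing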
[7] = BSK_CASM3C_Proliferation: Cell Proliferation Assessment in the BioMAP Diversity Plus: CASM3C Assay (AID 2283047); settings: primary human coronary artery smooth muscle cells;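 further: sulforhodamine B total protein stain as relative cell number at 560 nm; sub-confluent cells exposed 48 h before staining; fitted both ways against DMSO so gain or loss of cell number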
[8] = read-out: Monokine induced gamma interferon (MIG), CXCL9 (gene 4283); experiment: BSK_CASM3C_MIG: BioMAP Diversity Plus: CASM3C Assay for Monokine induced gamma interferon (MIG) Biomarker Activity (AID 2283048); settings: primary human coronary artery smooth muscle cells; actives raise or lower the signal;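 further: MIG protein level measured by ELISA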
[9] = read-out: serum amyloid A (SAA), SAA1 (gene 6288); experiment: BSK_CASM3C_SAA: BioMAP Diversity Plus: CASM3C Assay for serum amyloid A (SAA) Biomarker Activity (AID 2283049); settings: primary human coronary artery smooth muscle cells; actives raise or lower the signal;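 further: SAA protein level quantified by ELISA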
[10] = BSK_CASM3C_SRB: Viability Assessment in the BioMAP Diversity Plus: CASM3C Assay (AID 2283050); settings: primary human coronary artery smooth muscle cells;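 further: total protein by SRB staining as cytotoxicity measure in parallel cultures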
[11] = read-out: Thrombomodulin, THBD (gene 7056); experiment: BSK_CASM3C_Thrombomodulin: BioMAP Diversity Plus: CASM3C Assay for Thrombomodulin Biomarker Activity (AID 2283051); settings: primary human coronary artery smooth muscle cells; actives raise or lower the signal;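 further: thrombomodulin protein level measured by ELISA 24 h after dosing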
[12] = read-out: Tissue Factor, F3 (gene 2152); experiment: BSK_CASM3C_TissueFactor: BioMAP Diversity Plus: CASM3C Assay for Tissue Factor Biomarker Activity (AID 2283052); settings: primary human coronary artery smooth muscle cells; actives raise or lower the signal;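 further: cell surface tissue factor protein level read by ELISA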
[13] = read-out: Interferon-gamma inducible Protein 10 (IP10), CXCL10 (gene 3627); experiment: BSK_hDFCGF_IP10: BioMAP Diversity Plus: hDFCGF Assay for Interferon-gamma inducible Protein 10 (IP10) Biomarker Activity (AID 2283053); settings: primary human foreskin fibroblasts; actives raise or lower the signal
How it was run: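 Human foreskin fibroblast primary cells (hDFCGF system) were dosed with chemical and assayed at 24 h; IP-10 measured by ELISA. Activity fitted bidirectionally relative to DMSO negative control as baseline.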

[14] = read-out: Urokinase-type plasminogen activator receptor (uPAR), PLAUR (gene 5329); experiment: BSK_CASM3C_uPAR: BioMAP Diversity Plus: CASM3C Assay for Urokinase-type plasminogen activator receptor (uPAR) Biomarker Activity (AID 2283054); settings: primary human coronary artery smooth muscle cells; actives raise or lower the signal;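 further: cell-surface uPAR protein level quantified by ELISA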
[15] = read-out: Vascular cell adhesion molecule 1 (VCAM1), VCAM1 (gene 7412); experiment: BSK_CASM3C_VCAM1: BioMAP Diversity Plus: CASM3C Assay for Vascular cell adhesion molecule 1 (VCAM1) Biomarker Activity (AID 2283055); settings: primary human coronary artery smooth muscle cells; actives raise or lower the signal;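 further: VCAM-1 protein level quantified by ELISA on the cells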
[16] = read-out: Collagen III, COL3A1 (gene 1281); experiment: BSK_hDFCGF_CollagenIII: BioMAP Diversity Plus: hDFCGF Assay for Collagen III Biomarker Activity (AID 2283056); settings: primary human foreskin fibroblasts; actives raise or lower the signal
How it was run: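 hDFCGF primary human dermal fibroblasts; 24 h chemical exposure; collagen III by ELISA; bidirectional curve fit vs DMSO baseline (gain or loss of signal).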

[17] = read-out: Epidermal growth factor receptor (EGFR), EGFR (gene 1956); experiment: BSK_hDFCGF_EGFR: BioMAP Diversity Plus: hDFCGF Assay for Epidermal growth factor receptor (EGFR) Biomarker Activity (AID 2283057); settings: primary human foreskin fibroblasts; actives raise or lower the signal
How it was run: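 Primary human foreskin fibroblasts were exposed to compound for 24 h, after which cell-surface EGFR was quantified by ELISA. Activity was fitted bidirectionally against the DMSO negative control as baseline.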

[18] = read-out: Interleukin-8 (IL8), CXCL8 (gene 3576); experiment: BSK_hDFCGF_IL8: BioMAP Diversity Plus: hDFCGF Assay for Interleukin-8 (IL8) Biomarker Activity (AID 2283058); settings: primary human foreskin fibroblasts; actives raise or lower the signal
How it was run: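 ELISA read-out of IL-8 from primary human foreskin fibroblast cultures taken 24 h after dosing; values are bidirectional fits relative to DMSO vehicle.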

[19] = BSK_hDFCGF_Proliferation: Cell Proliferation Assessment in the BioMAP Diversity Plus: hDFCGF Assay (AID 2283059); settings: primary human foreskin fibroblasts;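 further: curves fitted for both rise and fall of signal versus DMSO baseline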
How it was run: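 This proliferation readout used SRB total-protein staining of human foreskin fibroblasts […], normalized to DMSO with bidirectional curve fitting.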

[20] = read-out: Macrophage colony-stimulating factor (MCSF), CSF1 (gene 1435); experiment: BSK_hDFCGF_MCSF: BioMAP Diversity Plus: hDFCGF Assay for Macrophage colony-stimulating factor (MCSF) Biomarker Activity (AID 2283060); settings: primary human foreskin fibroblasts; actives raise or lower the signal
How it was run: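 ELISA read-out of M-CSF in human dermal foreskin fibroblast cultures, 24 h after chemical dosing; gain or loss of signal fitted bidirectionally relative to DMSO baseline.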

Measured: AC50

C#C[C@]1(O)CC[C@H]2[C@@H]3CCC4=Cc5oncc5C[C@]4(C)[C@H]3CC[C@@]21C
active: [5] 33900 nM | [6] 920 nM | [7] 3970 nM | [10] 20000 nM | [15] 25000 nM
inactive: all other assays above

CCCCCCCCC=O
inactive: all assays above

CCCCCCCCCCCCCCCCCC(=O)OCC(CC)CCCC (stereo not given)
inactive: all assays above

CC(=O)/C=C/C1=C(C)CCCC1(C)C
active: [15] 16 nM
inactive: all other assays above

O=C(O)C[C@H](O)C[C@H](O)/C=C/c1c(C2CC2)nc2ccccc2c1-c1ccc(F)cc1
active: [1] 84.3 nM | [4] 63.6 nM | [6] 11.7 nM | [7] 129 nM | [11] 28.7 nM | [12] 4.1 nM | [15] 4.1 nM | [19] 992 nM
inactive: all other assays above

CC(C)(COC(=O)c1ccccc1)COC(=O)c1ccccc1
active: [16] 16700 nM | [19] 32100 nM | [20] 20000 nM
inactive: all other assays above
